Experimental data published in PubChem BioAssay (Tox21).
“And” between values parts separate entries of the source, which are not always exact repeats. Equal entries are not always repeated. Inconclusive results are not listed. A call without a number means that no potency is given here. The source holds several records for some structures; these can differ, active in one and inactive in another. The source made the active and inactive calls. Calls follow the shape of the dose curve; as a rule, active = well fitted cell-killing curve with a large enough effect in the repeat runs; inconclusive = weak or mixed curves; inactive = no such curve, though single readings can be large or run the other way.

Test: qHTS assay for identifying genotoxic compounds that show differential cytotoxicity against isogenic chicken DT40 cell lines with known DNA damage response pathways - Rad54/Ku70 mutant cell line (AID 743015); also: nearly all actives have a fitted effect of over 60% in size
Conditions: DT40 Rad54/Ku70 mutant viability, CellTiter-Glo, 40 h; series mostly up to 66.8 µM
Text: National Center for Advancing Translational Sciences [NCATS]
NIH Chemical Genomics Center [NCGC]
U.S. Environmental Protection Agency [EPA]
National Institutes of Environmental Health Sciences [NIEHS]
National Toxicology Program [NTP]
U.S. Food and Drug Administration [FDA]
DNA repair pathways play a critical role in cellular homeostasis by repairing DNA damage induced by endogenous processes and xenobiotics. Isogenic chicken DT40 cell lines deficient in different DNA repair pathways can be used to identify genotoxic compounds and aid in characterizing the nature of the DNA damage induced. Two DNA repair-deficient cell lines with disrupted genes, Rad54/Ku70 or Rev3, were used to screen the Tox21 10K compound library. Possible genotoxicity was based on the presence of a significant increase in cytotoxicity in one or more of the DNA repair-deficient cell lines compared to that observed in the parental DNA repair-proficient cell line. CellTiter Glo viability assay (Promega, Madison, WI) was used to measure cell viability in these cells after compound treatment. This assay includes the data from the Rad54/Ku70 mutant cell line.
Tox21 Assay Protocol Summary:
300 DT40 mutant cells in 5 uL/well were dispensed into white, solid-bottom 1536-well plates using a Multidrop Combi (ThermoFisher Scientific, Waltham, MA) dispenser. After the assay plates were incubated at 37 C/5% CO2 for approximately 0.5 hour, 23 nL of compounds dissolved in DMSO, positive controls or DMSO only was transferred into the assay plate by a pintool work station (Kalypsys, San Diego, CA). The assay plates were incubated at 37 C/5% CO2 for 40 hours. After 5 uL per well of CellTiter-Glo reagent was added into each well of the assay plates, the plates were incubated for 30 min at room temperature and the luminescence intensity of the plates was measured using a ViewLux (PerkinElmer, Shelton, CT) plate reader.
Potency is read from the fitted curve at half-maximal effect.

| SMILES | Potency |
| --- | --- |
| CC1COc2c(N3CCN(C)CC3)c(F)cc3c(=O)c(C(=O)O)cn1c23 (stereo not given) | inactive |
| CCc1cc(C(C)(C)C)c(O)c(C(C)(C)C)c1 | inactive |
| CCC(C)(C)C(=O)O[C@H]1C[C@@H](C)C=C2C=C[C@H](C)[C@H](CC[C@@H]3C[C@@H](O)CC(=O)O3)[C@H]21 | 1.09 µM (active) |
| Nc1cc(S(=O)(=O)O)cc2cc(S(=O)(=O)O)cc(O)c12 | inactive and 61.1 µM (active) |
| CCC[C@H](N[C@@H](C)C(=O)N1[C@H](C(=O)O)C[C@@H]2CCCC[C@@H]21)C(=O)OCC | inactive |
| [Cl][In]([Cl])[Cl] | inactive |
| O=C1CC2(CCCC2)CC(=O)N1CCCCN1CCN(c2ncccn2)CC1 | 21.1 µM (active) and 15.4 µM (active) |
| CC(=O)CC(=O)Nc1ccc2[nH]c(=O)[nH]c2c1 | inactive |
| CC(C)(c1ccccc1)c1ccc(Nc2ccc(C(C)(C)c3ccccc3)cc2)cc1 | inactive and 61.1 µM (active) |
| NCCCCCC(=O)O | inactive |
| CNCCC(Oc1ccc(C(F)(F)F)cc1)c1ccccc1 (stereo not given) | 6.68 µM (active) and 8.52 µM (active) |
| CCn1cc(C(=O)O)c(=O)c2cc(F)c(N3CCNC(C)C3)c(F)c21 (stereo not given) | inactive |
| CCCCCCCCCCCCCCCCCl | inactive |
| NCCO | inactive |
| Nc1cc(Cl)c(-c2cc(Cl)c(N)cc2Cl)cc1Cl | 2.73 µM (active) and 4.33 µM (active) |
| C/C=C/c1ccc(OCC)c(O)c1 | inactive |
| OCCN1CCNCC1 | inactive |
| CCN1CCCC1CNC(=O)c1cc(S(=O)(=O)CC)c(N)cc1OC (stereo not given) | inactive |
| CCCCCCC(O)CCCCCCCCCCC(=O)O (stereo not given) | inactive and 48.6 µM (active) |
| CCN(CC)c1ccc2c(C)cc(=O)oc2c1 | 61.6 µM (active) |

| SMILES | Potency |
| --- | --- |
| Cc1ccc(-c2cc(C(F)(F)F)nn2-c2ccc(S(N)(=O)=O)cc2)cc1 | 29.8 µM (active) and 54.3 µM (active) and 24.3 µM (active) |
| CCCCCCCCCCCC[N+](C)(C)C | 543 nM (active) and 217 nM (active) |
| CC(C)(C)NCC(O)c1cc(O)cc(O)c1 (stereo not given) | inactive |
| O=C1OC2(c3ccc(O)cc3Oc3cc(O)ccc32)c2ccccc21 | inactive |
| CCn1c2ccccc2c2cc(N)ccc21 | 54.5 µM (active) |
| CCc1ccc(C(c2ccc(CC)cc2)C(Cl)Cl)cc1 | inactive |
| CC(C)(C)c1ccccc1 | inactive |
| Oc1ccc(Cl)cc1Cc1cc(Cl)ccc1O | 16.8 µM (active) and 31.2 µM (active) and 12.2 µM (active) |
| CCOC(=O)C(C)C(C)=O (stereo not given) | inactive |
| NC(=Nc1ccccc1)Nc1ccccc1 | inactive and 61.1 µM (active) |
| O | inactive |
| CC(=O)CC(C)=O | inactive |
| CCC(=O)/C=C/C1C(C)=CCCC1(C)C (stereo not given) | inactive and 61.1 µM (active) |
| O=c1n(CC2CO2)c(=O)n(CC2CO2)c(=O)n1CC1CO1 (stereo not given) | 944 nM (active) and 217 nM (active) |
| O=C(Nc1ccccc1SSc1ccccc1NC(=O)c1ccccc1)c1ccccc1 | 2.45 µM (active) and 1.72 µM (active) |
| O=Nc1ccc(Nc2ccccc2)cc1 | 3.08 µM (active) and 2.17 µM (active) |
| CC1=C(C=O)C(C)(C)CC=C1 | inactive |
| COC(=O)c1cccc(C(=O)OC)c1 | inactive |
| COc1ccc(CCN(C)CCCC(C#N)(c2ccc(OC)c(OC)c2)C(C)C)cc1OC (stereo not given) | 29.8 µM (active) and 61 µM (active) |
| Cc1cc(Cc2cc(C)cc(C(C)(C)C)c2O)c(O)c(C(C)(C)C)c1 | 9.74 µM (active) and 15.4 µM (active) |
